According to PubChem BioAssay (EPA / NIEHS):
Values joined by “and” are separate entries in the source; they are usually repeats but may differ in a detail not shown here. Identical values can stand only once. A structure can be active in one record and inactive in another. Active and inactive are the calls of the source. The calls were made as follows: active = hit-call score of the fitted dose curve at least 0.9, where 1 is the maximum; inactive = score below 0.9.

Tests used:
[1] = read-out: Monokine induced gamma interferon (MIG), CXCL9 (gene 4283); assay: BSK_BE3C_MIG: BioMAP Diversity Plus: BE3C Assay for Monokine induced gamma interferon (MIG) Biomarker Activity (AID 2283035); settings: primary human bronchial epithelial cells; actives raise or lower the signal
Procedure, shortened: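 Dose cells (human primary bronchial epithelial), incubate 24 h, quantify MIG by ELISA, then fit concentration–response in both directions relative to DMSO control.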

[2] = read-out: Transforming growth factor beta 1 (TGFb1), TGFB1 (gene 7040); assay: BSK_BE3C_TGFb1: BioMAP Diversity Plus: BE3C Assay for Transforming growth factor beta 1 (TGFb1) Biomarker Activity (AID 2283036); settings: primary human bronchial epithelial cells; actives raise or lower the signal
Procedure, shortened: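 Bronchial epithelial primary cells are treated with test chemical, then TGF-b1 is quantified by ELISA after 24 hours. Values derive from bidirectional fitting against DMSO, with cytotoxicity checked by SRB staining in parallel cultures.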

[3] = read-out: Plasminogen activator inhibitor-1 (PAI1), SERPINE1 (gene 5054); assay: BSK_BE3C_PAI1: BioMAP Diversity Plus: BE3C Assay for Plasminogen activator inhibitor-1 (PAI1) Biomarker Activity (AID 2283037); settings: primary human bronchial epithelial cells; actives raise or lower the signal
Procedure, shortened: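 Values derive from bidirectional fitting against DMSO baseline of PAI-1 levels, measured by ELISA in human bronchial epithelial cells 24 h after compound addition.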

[4] = read-out: urokinase plasminogen activator (uPA), PLAU (gene 5328); assay: BSK_BE3C_uPA: BioMAP Diversity Plus: BE3C Assay for urokinase plasminogen activator (uPA) Biomarker Activity (AID 2283038); settings: primary human bronchial epithelial cells; actives raise or lower the signal
Procedure, shortened: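 Measured by ELISA: uPA from human primary bronchial epithelial cells 24 h after chemical treatment. Values derive from bidirectional curve fitting with DMSO serving as negative control. Total protein by SRB staining in parallel wells flagged overt cytotoxicity.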

[5] = read-out: Interleukin-6 (IL6), IL6 (gene 3569); assay: BSK_CASM3C_IL6: BioMAP Diversity Plus: CASM3C Assay for Interleukin-6 (IL6) Biomarker Activity for (AID 2283040); settings: primary human coronary artery smooth muscle cells; actives raise or lower the signal
[6] = read-out: Tissue plasminogen activator (tPA), PLAT (gene 5327); assay: BSK_BE3C_tPA: BioMAP Diversity Plus: BE3C Assay for Tissue plasminogen activator (tPA) Biomarker Activity (AID 2283041); settings: primary human bronchial epithelial cells; actives raise or lower the signal
Procedure, shortened: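 Gain- or loss-of-signal in tPA, measured by ELISA, derived by bidirectional fitting against DMSO. Cells: human primary bronchial epithelial; read at 24 h after chemical dosing.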

[7] = read-out: Interleukin-8 (IL8), CXCL8 (gene 3576); assay: BSK_CASM3C_IL8: BioMAP Diversity Plus: CASM3C Assay for Interleukin-8 (IL8) Biomarker Activity (AID 2283042); settings: primary human coronary artery smooth muscle cells; actives raise or lower the signal;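 also: IL-8 protein level quantified by ELISA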
[8] = read-out: Human Leukocyte Antigen - DR isotype (HLADR), HLA-DRA (gene 3122); assay: BSK_CASM3C_HLADR: BioMAP Diversity Plus: CASM3C Assay for Human Leukocyte Antigen - DR isotype (HLADR) Biomarker Activity (AID 2283043); settings: primary human coronary artery smooth muscle cells; actives raise or lower the signal;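 also: cell-surface HLA-DR protein level quantified by ELISA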
[9] = read-out: Macrophage colony-stimulating factor (MCSF), CSF1 (gene 1435); assay: BSK_CASM3C_MCSF: BioMAP Diversity Plus: CASM3C Assay for Macrophage colony-stimulating factor (MCSF) Biomarker Activity (AID 2283044); settings: primary human coronary artery smooth muscle cells; actives raise or lower the signal;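 also: M-CSF protein amount quantified by ELISA after 24 h exposure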
[10] = read-out: Low-density lipoprotein receptor (LDLR), LDLR (gene 3949); assay: BSK_CASM3C_LDLR: BioMAP Diversity Plus: CASM3C Assay for Low-density lipoprotein receptor (LDLR) Biomarker Activity (AID 2283045); settings: primary human coronary artery smooth muscle cells; actives raise or lower the signal;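 also: LDLR protein level on the cell surface quantified by ELISA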

Measured: AC50

CC(C)(c1cc(Br)c(OCCO)c(Br)c1)c1cc(Br)c(OCCO)c(Br)c1
active: [9] 4.39 µM
inactive: all other assays above

O=C(c1ccc(O)cc1)c1ccc(O)cc1O
active: [3] 13.2 µM and 12.6 µM
not listed: [2]
inactive: all other assays above

N#[N+]c1ccc2c(S(=O)(=O)[O-])cccc2c1O
inactive: all assays above

CC1OC1C1CCC2(C)OC2C1 (stereo not drawn)
inactive: all assays above

CCOC(=O)c1ccccc1C(=C1C=C(Br)C(=O)C(Br)=C1)c1cc(Br)c(O)c(Br)c1
active: [1] 5.86 µM and 5.17 µM | [3] 2.48 µM | [4] 3.81 µM and 4.21 µM | [6] 2.55 µM and 2.71 µM
not listed: [2]
inactive: all other assays above

CC(C)C(=O)C(C)C
inactive: all assays above

S=C(NC1CCCCC1)NC1CCCCC1
inactive: all assays above

COCc1c(C(C)C)nc(C(C)C)c(/C=C/[C@@H](O)C[C@@H](O)CC(=O)O)c1-c1ccc(F)cc1
active: [7] 0.0375 µM
inactive: all other assays above

CCCCCCCCc1ccc(Nc2ccc(CCCCCCCC)cc2)cc1
inactive: all assays above

CCCCNc1ccc(NCCCC)c2c1C(=O)c1ccccc1C2=O
active: [2] 5 µM | [4] 5 µM
inactive: all other assays above

C=CC=CC=CCCCCC
active: [8] 5 µM
inactive: all other assays above

O=Nc1ccc(O)cc1
inactive: all assays above

CN1C(=O)N(C)C(O)C1O (stereo not drawn)
not listed: [2]
inactive: all other assays above

Nc1ccc(N)c(Cl)c1
active: [3] 3.32 µM and 2.4 µM | [9] 8.11 µM and 1.83 µM
not listed: [2]
inactive: all other assays above

CO[Si](OC)(OC)c1ccccc1
inactive: [1] | [3] | [4] | [5] | [6] | [7] | [8] | [9] | [10]
active: [8] 3.86 µM

CCCCC/C=C\C/C=C\CCCCCCCC(=O)OC
active: [1] 38.5 µM | [5] 20 µM | [8] 20 µM | [9] 20 µM | [10] 28.7 µM
inactive: [2] | [3] | [4] | [6] | [7]

CCCCC(CC)COC(=O)c1ccccc1O (stereo not drawn)
inactive: all assays above

C=CC(=O)OCC(Br)CBr (stereo not drawn)
inactive: [2] | [3] | [4] | [6]
active: [1] 31.4 µM | [5] 26 µM | [7] 30.4 µM | [8] 11.1 µM | [9] 20 µM | [10] 36 µM

O=C(Cl)c1cc(C(=O)Cl)cc(C(=O)Cl)c1
inactive: [2]
active: [1] 39.1 µM | [3] 26.7 µM | [4] 20 µM | [5] 26.1 µM | [6] 31.8 µM | [7] 30.3 µM | [8] 15.5 µM | [9] 14.5 µM | [10] 12.3 µM

c1ccc2c(c1)ccc1cc3c(ccc4ccccc43)cc12
inactive: all assays above

CCCCC(CC)COCC1CO1 (stereo not drawn)
not listed: [2]
inactive: all other assays above

CCO[Si](C)(OCC)OCC
not listed: [2]
inactive: all other assays above

C/C=C\C/C=C/CCCCCCCCOC(C)=O
active: [8] 20 µM | [9] 20 µM
inactive: all other assays above

c1ccc(-c2ccccn2)nc1
inactive: all assays above

C#CC1(O)CC[C@H]2[C@@H]3CCC4=CCCC[C@@H]4[C@H]3CC[C@@]21C (stereo partly drawn)
inactive: [2] | [3] | [6] | [10]
active: [1] 36 µM | [4] 20 µM | [5] 6.06 µM | [7] 32.8 µM | [8] 34.8 µM | [9] 20 µM

CCCCCCCCCCCCCCCC[N+](C)(C)CC
active: [1] 9.57 µM | [2] 0.599 µM | [3] 10.4 µM | [4] 2.25 µM | [5] 4.5 µM | [6] 0.797 µM | [7] 5.98 µM | [8] 2.97 µM | [9] 1.93 µM | [10] 2.94 µM

CCO[Si](CCCN=C=O)(OCC)OCC
inactive: all assays above

O=c1c2ccccc2oc2ccccc12
inactive: all assays above

CCOc1nc(F)cc2nc(S(=O)(=O)Nc3c(Cl)cccc3C(=O)OC)nn12
inactive: all assays above

O=C(Nc1ccccc1SSc1ccccc1NC(=O)c1ccccc1)c1ccccc1
active: [8] 5.29 µM
inactive: all other assays above

C=C[Si](OC(C)=O)(OC(C)=O)OC(C)=O
active: [10] 1.25 µM
inactive: [1] | [3] | [4] | [5] | [6] | [7] | [8] | [9] | [10]

O=C1CCCN1CCO
not listed: [2]
inactive: all other assays above

c1ccc2c(c1)ccc1ncccc12
inactive: all assays above

COc1ccc2nc(N)sc2c1
inactive: all assays above

C=CCOc1c(Br)cc(Br)cc1Br
active: [2] 6.57 µM | [3] 20 µM | [4] 20 µM | [5] 27.5 µM | [6] 8.88 µM | [7] 27.1 µM | [8] 26.8 µM | [9] 28.3 µM | [10] 20 µM
inactive: [1]

C=CCOCC(O)CCl (stereo not drawn)
inactive: all assays above
